Laboratory results: PubChem BioAssay AID651710 (Broad Institute, 2012)
Where “and” joins values, the source holds several entries; their conditions need not be identical. Equal entries are not always repeated. Hit rate of the full screen: of about 360,000 compounds, about 1,600 (0.44%) were called active.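 The calls were made as follows: active = every replicate showing at least 50% inhibition; inconclusive = mean inhibition at least 50% but not in every replicate; inactive = the rest.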 For the sample, actives were picked, then their nearest neighbours and some compounds at random.

molecular target: DNA repair protein RAD52 homolog (Homo sapiens) (UniProt P43351); experiment: RAD52 DNA annealing inhibitors, primary screen, biochemical, FRET, single point, set 2 (AID 651710); details: recombinant RAD52 DNA annealing, FRET fluorescence; at 18.7 µM; active compounds read high
Sequence (P43351 whole entry, looked up): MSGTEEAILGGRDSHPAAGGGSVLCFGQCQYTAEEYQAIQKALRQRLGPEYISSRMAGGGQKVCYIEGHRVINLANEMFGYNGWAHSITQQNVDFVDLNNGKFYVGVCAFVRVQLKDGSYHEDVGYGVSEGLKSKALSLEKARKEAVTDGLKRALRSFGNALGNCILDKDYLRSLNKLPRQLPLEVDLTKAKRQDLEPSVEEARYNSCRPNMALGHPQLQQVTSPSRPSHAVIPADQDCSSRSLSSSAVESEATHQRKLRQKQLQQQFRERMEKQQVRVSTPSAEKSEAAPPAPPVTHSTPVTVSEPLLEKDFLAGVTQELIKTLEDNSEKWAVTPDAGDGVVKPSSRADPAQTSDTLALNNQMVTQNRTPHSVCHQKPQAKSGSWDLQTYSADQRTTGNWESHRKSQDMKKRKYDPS

inhibition, active:
CCN(CC)CCNC(=O)c1ccc(NC(=O)c2cc(-c3ccncc3)nc3ccccc23)cc1 54.5%, Cc1ccc(C(=O)N/C(=C/c2ccc(-c3cccc([N+](=O)[O-])c3)o2)C(=O)NCCCN(C)C)cc1 65.9%, CCN(CC)CCCNC(=O)c1cc2c(=O)[nH]c3ccc(C)cc3c2s1 54.3%, Cc1nc(N=C(N)N)nc2c(C)cccc12 81.9%, COc1ccccc1C#Cc1cnc2c(c1)C(=O)N([C@@H](C)CO)C[C@@H](C)[C@@H](CN(C)C(=O)CN(C)C)O2 51.1%, CCN(CC(=O)Nc1ccc(NC(C)=O)cc1)C(=O)C1CC(=O)N(c2ccc3c(c2)OCCO3)C1 (stereo unspecified) 74.7%, COc1ccc(NC(=O)C2C3CCC(O3)C2C(=O)O)cc1OC (stereo unspecified) 71.2%, N#Cc1ccc(-c2ccc([C@@H]3[C@H]4CNC[C@@H]3N4Cc3cc(F)ccc3F)cc2)cc1 69%, COc1cccc(CNc2nc(NCc3cccs3)nc3ccsc23)c1 63.7%, COC1=C(N2CCOCC2)C(=O)c2ccccc2C1=O 96.8%, CN(C)CC(=O)Nc1ccc2c(c1)[C@H]1C[C@@H](CC(=O)NCc3ccc(-c4ccccc4)cc3)O[C@H](CO)[C@H]1O2 60.2%, CC(=O)Nc1cc(-c2ccc(N3CCN(C)CC3)cc2)cn2c(-c3cccc(C(=O)N(C)C)c3)cnc12 79.7%, CN(C)CCNC(=O)c1ccc(-c2cn3c(-c4ccc(Oc5ccccc5)cc4)cnc3cn2)cc1 85.7%, COc1cccc(NC(=O)Nc2ccc3c(c2)C(=O)N(C)C[C@@H](OC)[C@H](C)CN(CC2CC2)[C@H](C)CO3)c1 58.2%, COc1ccc2sc(N(CCCN(C)C)C(=O)c3ccc(S(=O)(=O)N(C)C4CCCCC4)cc3)nc2c1 62.7%

inhibition, inactive:
CCN(CC)C(=O)CC(c1ccc2c(c1)OCO2)c1c(OC)cc(OC)c2c(-c3ccccc3)cc(=O)oc12 (stereo unspecified) -104%, CO[C@@H]1CN(C)C(=O)c2cc(NC(=O)Nc3cc(F)ccc3F)ccc2OC[C@H](C)N(C)C[C@@H]1C 22.6%, C[C@H]1CN([C@@H](C)CO)C(=O)Cc2cc(NC(=O)CCCN(C)C)ccc2O[C@@H]1CN(C)Cc1ccc(-c2ccccc2)cc1 48.7%, C[C@@H]1CCCCO[C@H](CN(C)Cc2ccccc2)[C@H](C)CN([C@@H](C)CO)C(=O)c2cc(NS(=O)(=O)c3ccccc3)ccc2O1 7.51%, C#Cc1cc(N2CCN(C(=O)c3ccoc3)CC2)n2nc(-c3cccc(Cl)c3)cc2n1 10.8%, COc1ccc2c3c([nH]c2c1)[C@H](CO)N(C(=O)c1ccncc1)CC31CCN(C(=O)c2ccncc2)CC1 2.16%, CC(=O)Nc1cc(-c2ccc(N3CCN(C)CC3)cc2)cn2c(-c3ccc(F)cc3)cnc12 18%, Clc1ccc2nc(-c3ccccc3)nc(C(Cl)Cl)c2c1 -10.7%, CCCNC(=O)C[C@H]1C[C@H]2c3cc(NC(=O)NC4CCCCC4)ccc3O[C@H]2[C@H](CO)O1 3.19%, O=C(C[C@H]1CC[C@H]2[C@@H](COC[C@H](O)CN2Cc2nccs2)O1)NCc1ccc(Oc2ccccc2)cc1 9.32%, C[C@H](O)C#Cc1ccc([C@@H]2[C@H](CO)N3CCCCN(CC4CC4)C[C@@H]23)cc1 8.98%, CO[C@H]1CN(C)C(=O)c2cc(NC(=O)NC(C)C)ccc2OC[C@H](C)N(C(=O)CN(C)C)C[C@H]1C -12.8%, CC(O)c1ccc(OCCN(C)c2ccccn2)cc1 (stereo unspecified) -7.28%, CC(C)NC(=O)N(C)C[C@H]1OCCCC[C@H](C)Oc2ccc(NS(=O)(=O)c3ccc(Cl)cc3)cc2C(=O)N([C@@H](C)CO)C[C@H]1C 15.1%, COc1cccc(C(=O)Nc2ccc3c(c2)C(=O)N(C)C[C@@H](OC)[C@H](C)CN(C(=O)C2CCOCC2)[C@H](C)CO3)c1 -0.027%, C[C@H](CO)N1C[C@H](C)[C@H](CN(C)S(=O)(=O)c2cn(C)cn2)Oc2c(NC(=O)c3ccc(-c4nccs4)cc3)cccc2C1=O 7.43%, COc1ccc(-c2ccc([C@@H]3[C@@H](CO)N4CCCCN(C(=O)NC(C)C)C[C@H]34)cc2)cc1 0.301%, COc1ccc2c3c(n(C)c2c1)[C@H](CO)N(S(=O)(=O)c1ccc(C)cc1)CC31CCN(C(=O)c2ccccn2)CC1 21.8%, CCC(=O)Nc1ccc2c(c1)C(=O)N(C)[C@@H]1CC[C@@H](CC(=O)NCCc3ccccc3)O[C@H]1CO2 -0.75%, COCC(=O)N1CC(=O)N2[C@H](C1)[C@H](c1ccc(C#CC3CCCCC3)cc1)[C@@H]2CO 6.1%, C/C=C/c1ccc(C2[C@H]3CNC[C@@H]2N3Cc2cccc(F)c2)cc1 (stereo partly specified) 16.5%, O=C(CCC(=O)Nc1ccccc1)N/N=C/c1ccccc1F -7.35%, COc1ccccc1-c1ccc2c(c1)O[C@@H](CN(C)CC1CCOCC1)[C@H](C)CN([C@@H](C)CO)S2(=O)=O 17%, O=C1c2ccccc2-c2ncnc3c(N4CCOCC4)cc(N4CCOCC4)c1c23 3.29%, COc1ccccc1CNC(=O)Cn1cc2c(n1)CCCC2 -14%, COCCNc1nc(NCc2ccc(NC(C)=O)cc2)c2sccc2n1 -6.25%, COc1ccc(S(=O)(=O)N(C)CC(=O)N2CCCC2)cc1 -9.04%, COc1ccc(NC(=O)C2Cc3c(-c4cccc(NC(C)=O)c4)ccnc3O2)cc1OC (stereo unspecified) -0.756%, O=C(C1CCC1)N1C[C@@H]2N[C@H](C1)C2c1ccc(-c2cncnc2)cc1 (stereo partly specified) 17.7%, C[C@@H]1CN([C@H](C)CO)C(=O)CCCn2cc(nn2)CO[C@H]1CN(C)C(=O)Nc1ccc(N2CCCCC2)cc1 -12.3% and -1.13% and -23.2%, Cc1nc2ccccc2c2oc(C(=O)NCCCN3CCC(C)CC3)cc12 24.5%, C[C@H](CO)N1C[C@H](C)[C@H](CN(C)C(=O)Nc2ccc(C(F)(F)F)cc2)Oc2ccc(NS(C)(=O)=O)cc2CC1=O -1.01%, O=C(C1CCCC1)N1[C@H](CO)[C@@H](c2ccccc2)C12CN(CCC(F)(F)F)C2 6.31%, CCCC#Cc1cnc2c(c1)C(=O)N([C@H](C)CO)C[C@H](C)[C@@H](CN(C)Cc1ccccc1)O2 -1.46%, CCCN(C)C[C@H]1Oc2cc(C#CC3CCCC3)ccc2S(=O)(=O)N([C@H](C)CO)C[C@@H]1C -63.3%, O=C(Nc1ccccc1F)N[C@@H]1CC[C@H](CC(=O)N2CCCCC2)O[C@H]1CO -11.7%, O=C(C1CCCCC1)N1CC2(C1)[C@H](c1ccccc1)[C@H](CO)N2CC1CCCC1 -23.5%, COc1ccc(S(=O)(=O)Nc2ccc3c(c2)C(=O)N([C@H](C)CO)C[C@@H](C)[C@H](CN(C)Cc2ccccc2)O3)cc1 12.7%, COc1ccc(CNC(=O)C[C@H]2C[C@H]3c4cc(NS(C)(=O)=O)ccc4O[C@H]3[C@@H](CO)O2)cc1 9.84%, CCC1Oc2ccccc2N(CC(=O)NCCCN2CCN(CC)CC2)C1=O (stereo unspecified) -5.96%, C[C@@H]1CN([C@@H](C)CO)C(=O)c2cc(NC(=O)Nc3ccccc3)ccc2O[C@@H]1CN(C)Cc1ccccc1 8.18%, CC(C)NC(=O)Nc1ccc2c(c1)CC(=O)N([C@H](C)CO)C[C@H](C)[C@@H](CN(C)C(=O)Nc1ccc(F)cc1)O2 16.5%, C[C@H]1CN([C@@H](C)CO)C(=O)c2cc(NC(=O)CCC(F)(F)F)ccc2O[C@H]1CN(C)Cc1ccc(C(=O)O)cc1 -6.5%, COCC(=O)NC[C@@H]1[C@@H](c2ccc(C3=CCCC3)cc2)[C@@H](CO)N1C(C)=O 2.17%, C[C@@H]1CCCCO[C@H](CN(C)C(=O)CCCN(C)C)[C@H](C)CN([C@@H](C)CO)C(=O)c2cc(NS(=O)(=O)c3ccccc3)ccc2O1 13.8%, O=C(Cc1ccccn1)N[C@@H]1CC[C@H](CCn2cc(-c3ccc(F)cc3)nn2)O[C@@H]1CO -0.234%, CCCC1=Nc2cc(C(=O)NCCN3CCCC3)ccc2Sc2ccccc21 34%, CC(=O)N(C)C[C@H]1[C@H](c2ccc(C3=CCCCC3)cc2)[C@H](CO)N1CC1CC1 17.9%, Cc1ccc(-c2ccc3c(c2)O[C@@H](CN(C)C(=O)CC2CC2)[C@@H](C)CN([C@@H](C)CO)S3(=O)=O)cc1 18.4%, CC(=O)c1cccc(-c2cnc3c(NC=O)cc(-c4ccc(N(C)C)cc4)cn23)c1 -47.5%, CN(C)C(=O)c1cccc(-c2ccccc2[C@@H]2[C@@H](CO)N(C(=O)C3CCCCC3)[C@H]2C#N)c1 6.38%
